# Assay results as given in the supplement of paper PMC7411640.
# Counter-ions that a name gives are not always drawn.
# Tested on: MDA-MB-468
# Assay: phospho-S6 immunofluorescence (DAPI-normalised), per-plate z-score; higher = higher phospho-S6 signal (less pathway suppression)
# Conditions: 24 h
# Experimental: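 GPCR-targeted compound library (MedChemExpress HY-L006) tested on MDA-MB-468 PTEN-null TNBC cells in 384-well plates at 0.1, 1 or 10 uM, combined with vehicle, GDC0941 450 nM or lapatinib 1 uM, for 24 h. Phospho-S6 (S240/244) immunofluorescence normalised to DAPI and expressed as a per-plate z-score; values are the mean of biological triplicates.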
Compound,phospho-S6 immunofluorescence (z-score) (co-treatment: GDC0941 450 nM),phospho-S6 immunofluorescence (z-score) (co-treatment: lapatinib 1 uM),phospho-S6 immunofluorescence (z-score) (co-treatment: vehicle)
CCCCC(C)(O)C/C=C/[C@H]1[C@H](O)CC(=O)[C@@H]1CCCCCCC(=O)OC (mixture of isomers) [Misoprostol] (compound 10 µM),0.36,0.67,1.59
CC(=O)Oc1cc2c(s1)CCN(C(C(=O)C1CC1)c1ccccc1F)C2 (stereo unspecified) [Prasugrel] (compound 10 µM),-1.29,1.92,-0.48
CCC(=O)OCC(=O)[C@@]1(OC(=O)CC)[C@@H](C)C[C@H]2[C@@H]3CCC4=CC(=O)C=C[C@]4(C)[C@@]3(Cl)[C@@H](O)C[C@@]21C [Beclometasone dipropionate] (compound 10 µM),0.45,0.54,0.15
CCn1c(=O)c2c(nc(/C=C/c3ccc(OC)c(OC)c3)n2C)n(CC)c1=O [Istradefylline] (compound 10 µM),0.2,0.09,-0.74
Nc1ccc(/C=C/c2cccc(C(=O)O)n2)cc1 (compound 10 µM),0.9,0.88,1.07
COc1ccc2[nH]cc(CCNC(C)=O)c2c1 [Melatonin] (compound 10 µM),-1.25,0.24,-0.21
O=C(O[C@@H]1C[C@@H]2C[C@H]3C[C@H](C1)N2CC3=O)c1c[nH]c2ccccc12 [Dolasetron (Mesylate hydrate)] (compound 10 µM),0.52,-0.24,0.62
CCc1nn(CCCN2CCN(c3cccc(Cl)c3)CC2)c(=O)n1CCOc1ccccc1 [Nefazodone (hydrochloride)] (compound 10 µM),-4.37,-2.37,-1.26
CC(C)NCC(O)COc1ccc(CCOCC2CC2)cc1 (stereo unspecified) [Betaxolol (hydrochloride)] (compound 10 µM),0.79,0.07,0.74
CCCCC1=NC2(CCCC2)C(=O)N1Cc1ccc(-c2ccccc2-c2nnn[nH]2)cc1 [Irbesartan] (compound 10 µM),0.03,0.13,0.09
CN1CCC(=C2c3ccccc3CCc3sccc32)CC1 [Pizotifen] (compound 10 µM),0.35,-1.87,-0.19
NC(N)=Nc1nc(CSCCN/C=N/S(=O)(=O)c2ccc(Br)cc2)cs1 [Ebrotidine] (compound 10 µM),-4.2,-3.36,-1.7
COc1ccc(C2CC(c3ccccc3)=NN2c2ccc(S(N)(=O)=O)cc2)cc1 (stereo unspecified) (compound 10 µM),-3.22,-0.2,-6.71
CCC(=O)OCC(=O)[C@@]1(OC(=O)CC)[C@@H](C)C[C@H]2[C@@H]3CCC4=CC(=O)C=C[C@]4(C)[C@@]3(F)[C@@H](O)C[C@@]21C [Betamethasone dipropionate] (compound 10 µM),-0.51,-0.45,0.82
CN1CC2c3ccccc3Oc3ccc(Cl)cc3C2C1 (stereo unspecified) [Asenapine (hydrochloride)] (compound 10 µM),-0.8,-2.17,0
CN(C)CC[C@@H](c1ccc(Cl)cc1)c1ccccn1 [Dexchlorpheniramine (maleate)] (compound 10 µM),0.61,-0.08,-0.33
CC(C)(C(=O)O)c1ccc(C(O)CCCN2CCC(C(O)(c3ccccc3)c3ccccc3)CC2)cc1 (stereo unspecified) [Fexofenadine (hydrochloride)] (compound 10 µM),-0.31,-0.84,-0.42
O=c1ccccn1CC1(O)CCN(Cc2ccccc2)CC1 (compound 10 µM),0.52,-0.19,0.48
CC(COc1ccccc1)N(CCCl)Cc1ccccc1 (stereo unspecified) [Phenoxybenzamine (hydrochloride)] (compound 10 µM),0.33,-0.04,0.39
CCN(Cc1ccncc1)C(=O)C(CO)c1ccccc1 (stereo unspecified) [Tropicamide] (compound 10 µM),0.17,1.42,-0.17
Cc1nc(C#Cc2cccnc2)cs1 [MTEP (hydrochloride)] (compound 10 µM),-0.31,-0.65,-0.75
CC(C)NCC(O)COc1ccc(CCOCC2CC2)cc1 (stereo unspecified) [Betaxolol] (compound 10 µM),0.15,0.69,-0.54
CN1CCC(=C2c3ccccc3CCc3cccnc32)CC1 [Azatadine (dimaleate)] (compound 10 µM),0,0.29,-0.32
CC1(C)O[C@@H]2[C@@H](CO[C@@]3(COS(N)(=O)=O)OC(C)(C)O[C@@H]23)O1 [Topiramate] (compound 10 µM),-0.24,0.19,-0.31
C=CCN1CCc2c(cc(O)c(O)c2Cl)C(c2ccccc2)C1 (stereo unspecified) (compound 10 µM),-0.13,1.66,1.76
O=C(Nc1ccccc1)C12CC1C(=NO)c1ccccc1O2 (stereo unspecified) (compound 10 µM),-0.19,-0.81,0.75

Compound,phospho-S6 immunofluorescence (z-score) (co-treatment: GDC0941 450 nM),phospho-S6 immunofluorescence (z-score) (co-treatment: lapatinib 1 uM),phospho-S6 immunofluorescence (z-score) (co-treatment: vehicle)
Cc1cccn2c(=O)c(C=C(C#N)c3nc4ccccc4s3)c(Oc3ccc(F)cc3)nc12 (compound 10 µM),0.33,1.14,-0.48
CN(C)CC1CCOC1(c1ccccc1)c1ccccc1 (stereo unspecified) [AVex-73 hydrochloride] (compound 10 µM),-0.82,-1.17,0.2
C[C@@H]1C[C@H]2[C@@H]3CCC4=CC(=O)C=C[C@]4(C)[C@@]3(Cl)[C@@H](O)C[C@]2(C)[C@@]1(OC(=O)c1ccco1)C(=O)CCl [Mometasone furoate] (compound 10 µM),-0.46,0.3,-1.92
NCCc1c[nH]cn1 [Histamine (phosphate)] (compound 10 µM),-0.41,-0.13,0.1
CCc1cc(-c2noc(-c3cc(OC)nc(C4CCCC4)c3)n2)cc(C)c1OC[C@@H](O)CO [Cenerimod] (compound 10 µM),-3.08,-4.72,-4.14
O=C(N[C@H]1CCN(C(=O)c2cc(C(F)(F)F)cc(C(F)(F)F)c2)[C@H](Cc2ccc(Cl)cc2)C1)c1ccnc2ccccc12 (compound 10 µM),-1.97,-1.9,-1.44
Cc1nc(C(=O)N2CCC[C@H]2Cc2nnc(-c3ccccc3)o2)c(-c2ccccc2F)s1 (compound 10 µM),0.95,0.29,0.17
CSc1ccc2c(c1)N(CCC1CCCCN1C)c1ccccc1S2 (stereo unspecified) [Thioridazine (hydrochloride)] (compound 10 µM),-5.09,-8.27,-7.88
CC(C)[C@H](N=C(NS(=O)(=O)c1ccc(Cl)cc1)N1C[C@H](c2ccccc2)C(c2ccc(Cl)cc2)=N1)C(N)=O (compound 10 µM),-2.11,-0.39,0.1
CC(C)=CCC/C(C)=C/CC/C(C)=C/CSc1ccccc1C(=O)O [Salirasib] (compound 10 µM),0.9,0.86,-0.02
O=C(O)COCCN1CCN(C(c2ccccc2)c2ccc(Cl)cc2)CC1 (stereo unspecified) [Cetirizine (dihydrochloride)] (compound 10 µM),-0.15,0.74,0.52
CC[C@H](C)[C@H](NC(=O)[C@H](Cc1ccc(O)cc1)NC(=O)[C@@H]1CCCN1C(=O)[C@@H](NC(=O)[C@@H](N)CCCCN)[C@@H](C)CC)C(=O)N[C@@H](CC(C)C)C(=O)O [Neuromedin N] (compound 10 µM),0.27,-0.01,-0.38
CCCCc1nc(Cl)c(CO)n1Cc1ccc(-c2ccccc2-c2nnn[nH]2)cc1 [Losartan (potassium)] (compound 10 µM),0.74,0.83,0.81
c1ccc2c(c1)OCC(CN1CCCCC1)O2 (stereo unspecified) [Piperoxan (hydrochloride)] (compound 10 µM),0.28,0.61,0.8
COc1ccc(NS(=O)(=O)c2sc3ccc(Cl)cc3c2C)cc1N1CCNCC1 (compound 10 µM),0.28,-1,0.35
Cc1cc(NC(=O)NCCN2CCC(O)(Cc3ccccc3)CC2)c2ccccc2n1 [Palosuran] (compound 10 µM),-1.78,-2.21,-0.2
CCCCCCn1c(O)c(N=NC(=O)c2ccccc2)c2ccccc21 (compound 10 µM),-2.97,-0.75,0.59
Clc1cccc(Cl)c1NC1=NCCN1 [Clonidine (hydrochloride)] (compound 10 µM),0.37,0.75,1.03
CCN1CCCC1CNC(=O)c1cc(S(N)(=O)=O)ccc1OC (stereo unspecified) [Sulpiride] (compound 10 µM),-0.13,0.19,0.05
COc1cccc(-c2c(C)n(Cc3c(F)cccc3C(F)(F)F)c(=O)n(C[C@H](NCCCC(=O)O)c3ccccc3)c2=O)c1F [Elagolix] (compound 10 µM),0.62,-0.03,0.51
COC(=O)[C@H]1[C@H]2C[C@H]3c4[nH]c5ccccc5c4CCN3C[C@H]2CC[C@@H]1O [Rauwolscine (hydrochloride)] (compound 10 µM),0.42,0.38,-0.22
CCOc1nc2cccc(C(=O)O)c2n1Cc1ccc(-c2ccccc2-c2nnn[nH]2)cc1 [Candesartan] (compound 10 µM),1,0.32,0.19
O=C(NC(Cc1cc(=O)[nH]c2ccccc12)C(=O)O)c1ccc(Cl)cc1 (stereo unspecified) [Rebamipide] (compound 10 µM),0.69,1.1,0.16
CCCCCNC(=N)N/N=C/c1c[nH]c2ccc(OC)cc12 [Tegaserod (maleate)] (compound 10 µM),-6,-12.1,-10.3
O=C(/C=C/c1ccc(Cl)cc1)N1CCC2(CC1)CN(Cc1ccc(Cl)c(Cl)c1)C(=O)O2 (compound 10 µM),-2.76,-2.4,-1.92
CCCCOc1ccc(C(=O)Nc2ccc(F)cc2F)cc1 (compound 10 µM),-0.51,-1.06,0.89
